According to paper PMC5540273 (PLoS ONE, 2017):
Like-named read-outs stand apart in the source and are kept apart here.

Tests used:
Settings in all cases: n = 1
VRK2 = test system: VRK2
WEE1 = test system: WEE1
WEE2 = test system: WEE2
WNK1 = test system: WNK1
WNK2 = test system: WNK2
WNK3 = test system: WNK3
WNK4 = test system: WNK4
YANK1 = test system: T1, YANK1
T1 construct: gene STK32A

YANK2 = test system: T2, YANK2
T2 construct: gene STK32B

YANK3 = test system: T3, YANK3
T3 construct: gene STK32C

[1] = concentration: 1 μM, replicates: in singlicate
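Note: KINOMEscan kinase panel screen.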

Row | Compound | %Inh (VRK2; [1]) [%] | %Inh (WEE1; [1]) [%] | %Inh (WEE2; [1]) [%] | %Inh (WNK1; [1]) [%] | %Inh (WNK2; [1]) [%] | %Inh (WNK3; [1]) [%] | %Inh (WNK4; [1]) [%] | %Inh (YANK1; [1]) [%] | %Inh (YANK2; [1]) [%] | %Inh (YANK3; [1]) [%] | %Inh (VRK2; 1 µM) [%] | %Inh (WEE1; 1 µM) [%] | %Inh (WEE2; 1 µM) [%] | %Inh (WNK1; 1 µM) [%] | %Inh (WNK2; 1 µM) [%] | %Inh (WNK3; 1 µM) [%] | %Inh (WNK4; 1 µM) [%] | %Inh (YANK1; 1 µM) [%] | %Inh (YANK2; 1 µM) [%] | %Inh (YANK3; 1 µM) [%]
1 | COc1ccccc1-c1ccc2c(NC(=O)C3CC3)n[nH]c2n1 [SB-711239] | 21 | 8 | 5 | 7 | 0 | 37 | 0 | 15 | 0 | 20 | – | – | – | – | – | – | – | – | – | –
2 | Cc1csc(-c2nc(Nc3ccncc3)c3ccccc3n2)n1 [GW869640] | 20 | 1 | 12 | 37 | 0 | 33 | 13 | 2 | 3 | 43 | – | – | – | – | – | – | – | – | – | –
3 | COc1ccc(Nc2nccc(-c3cccc(NC(=O)c4cc5cc(F)ccc5[nH]4)c3)n2)cc1 [GSK1229782] | 27 | 33 | 16 | 11 | 12 | 31 | 59 | 3 | 0 | 30 | – | – | – | – | – | – | – | – | – | –
4 | Cc1ccc(NC(=O)Nc2cccc(C(F)(F)F)c2)cc1 [GSK955403] | – | – | – | – | – | – | – | – | – | – | 0 | 3 | 0 | 0 | 0 | 0 | 0 | 0 | 0 | 0
5 | COc1cc2ncnc(Nc3ccc4nc(-c5ccccc5)[nH]c4c3)c2cc1OC.Cl [GW282450] | 0 | 0 | 0 | 10 | 16 | 6 | 0 | 2 | 0 | 9 | – | – | – | – | – | – | – | – | – | –
6 | O=C(Nc1ccc2c(c1)OCO2)NC1CCN(c2ccnc(Nc3ccc(F)cc3)n2)C1 (stereo not drawn) [GSK1379724] | 0 | 11 | 4 | 8 | 3 | 31 | 11 | 9 | 0 | 5 | – | – | – | – | – | – | – | – | – | –
7 | COc1ccc(Nc2nccc(NCCNC(=O)Nc3ccccc3F)n2)cc1 [GSK1379901] | 0 | 13 | 0 | 11 | 0 | 29 | 37 | 0 | 0 | 0 | – | – | – | – | – | – | – | – | – | –
8 | O=C(Nc1n[nH]c2cc(-c3cccc(F)c3F)ccc12)C1CC1 [SB-733894] | 0 | 0 | 0 | 0 | 0 | 0 | 0 | 0 | 0 | 0 | – | – | – | – | – | – | – | – | – | –
9 | CCCc1ccc(S(=O)(=O)NC2CCN(c3ccnc(Nc4ccc(F)cc4)n3)C2)cc1 (stereo not drawn) [GSK1379715] | 7 | 6 | 0 | 17 | 0 | 20 | 4 | 18 | 0 | 100 | – | – | – | – | – | – | – | – | – | –
